From PubChem
NFkB transloc pot: enhances IL-1B driven NFkB nuclear translocation; 94,000 tested, 0.3% active; activation, % at 2 µM; HUVEC IL-1B NFkB p65 nuclear translocation imaging; AID 819;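 active = activation above 40%, about the mean plus 3 SD, also judged a hit on visual image review; inconclusive = activation above 40% but not a hit on visual review; inactive = activation not above 40% and no visual hit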;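 note: percent activation is computed from the nuclear over cytoplasmic p65 intensity ratio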
IL1B NFkB inh: blocks IL-1B driven NFkB nuclear translocation in HUVEC cells; HUVEC IL-1B NFkB p65 nuclear translocation imaging; inhibition, % at 2 µM; 94,000 tested, 0.43% active; AID 796;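 active = inhibition above about 30% together with a positive call from visual inspection of the well image, limit read from the data; inconclusive = inhibition above a set limit but visual check negative; inactive = inhibition not above a set limit, visual check negative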;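 note: nuclear over cytoplasmic p65 intensity ratio measured by imaging; 0% = IL-1B stimulated DMSO wells and 100% = unstimulated DMSO wells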
VCAM1 TNFa inh: reduces TNF alpha induced VCAM1 expression in HUVEC | HUVEC TNFa-induced VCAM-1 immunofluorescence, high-content imaging | inhibition, % at 2 µM | 95,000 tested, 0.48% active;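 active = inhibition above the batch mean plus 3 SD, with images confirmed as a hit by eye, cut at about 37% in these data; inconclusive = inhibition above that limit but hit not confirmed in images; inactive = inhibition not above that limit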;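 note: 0% = TNF-stimulated DMSO wells and 100% = unstimulated control wells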
HUVEC tox IL1B: toxic to HUVEC cells under IL-1B stimulation; 94,000 tested, 0.41% active; HUVEC cell count loss, Hoechst imaging, IL-1B stimulated; AID 845; cell count reduction, % at 2 µM;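 active = cell count reduction more than 3 SD above the screen-wide mean, cut at about 70% in these data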;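 note: normalized per plate to untreated control cells as the no-loss baseline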
TNFa cytotox: toxic to HUVEC cells under TNF alpha stimulation | HUVEC TNFalpha-stimulated, Hoechst cell count, imaging | cell count reduction, % at 2 µM | 93,000 tested, 0.17% active;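 active = cell count reduction exceeding the screen mean by over 5 SD, scaled to untreated wells per plate, cut at about 78% in these data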;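 note: cells counted after 24 h of TNF alpha exposure following the 1 h pretreatment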
* marks the source's active call; other numbers are inactive results; ? = inconclusive; . = not tested or not shown. Most compounds without a hit are left out; they make up all but 1.5% or so of the library.

SMILES | NFkB transloc pot | IL1B NFkB inh | VCAM1 TNFa inh | HUVEC tox IL1B | TNFa cytotox
Cc1nc(-c2ccccc2)sc1C(=O)CSc1ccc(F)cc1 | -36.0 | 36.0* | -7.4 | -20.9 | -2.1
Cc1cc(=O)n(CC(C)O)c(O)c1C#N (stereo not drawn) | -98.7 | 98.7* | 0.0 | 88.7* | -13.5
O=C(N/N=C/C(Br)=C\c1ccccc1)c1n[nH]c2c1CCC2 | -4.5 | 4.5 | 91.4* | 61.8 | 68.9
Cc1ccc(S(=O)(=O)N2CCN(c3ncnc4c3cnn4-c3ccccc3)CC2)cc1 | -9.5 | 9.5 | -4.4 | 5.7 | -15.9
CCN=c1sc2ccccc2n1CC(O)COc1ccccc1 (stereo not drawn) | -8.9 | 8.9 | 2.5 | -129.1 | 7.2
CCOCCCN(Cc1ccco1)C(=O)c1cc2c(=O)[nH]c3ccc(C)cc3c2s1 | 16.9 | -16.9 | 0.2 | -5.0 | -14.0
O=C(COc1ccccc1)Nc1ccccc1N1CCN(c2ccccc2)CC1 | 41.8* | -41.8 | 10.8 | 0.0 | -0.4
CCOc1ccc(S(=O)(=O)Nc2cc(OC)ccc2OC)cc1 | -21.8 | 21.8 | 58.8* | 22.1 | 67.4
COc1ccc(CN2C(=O)[C@@H]3C(c4ccc(F)cc4)=NO[C@@H]3C2=O)cc1 | -3.8 | 3.8 | 91.8* | 12.0 | .
CCC(=O)N1CCN(c2nc(-c3ccccc3)c3c(c2C#N)CCCC3)CC1 | 15.0 | -15.0 | 3.4 | -29.2 | -27.1
COc1ccc(NC(=O)CS(=O)CC(=O)Nc2ccc(OC)c(OC)c2)cc1 (stereo not drawn) | -4.2 | 4.2 | 9.0 | -7.2 | -32.4
CCOc1ccc2ccccc2c1/C=N/n1cncn1 | -17.6 | 17.6 | 88.5* | 2.2 | -28.6
COC(=O)c1[nH]c2cc(OC)ccc2c1NC(=O)CN1CCC(C(N)=O)(N2CCCCC2)CC1 | 8.4 | -8.4 | 50.3* | -5.3 | -14.7
O=C1CCCc2c1cc(C(=O)NC1CCSC1=O)c(=O)n2-c1ccccc1 (stereo not drawn) | 3.7 | -3.7 | . | 15.3 | 94.0*
O=C(c1cc(-c2ccncc2)nc2ccc(Br)cc12)N1CCN(c2ccccn2)CC1 | 8.1 | -8.1 | 100.0* | -38.8 | .
COc1ccc(C2C3=C(CC(C)(C)CC3=O)Nc3c2c(=O)[nH]c(=O)n3Cc2ccccc2)cc1OC (stereo not drawn) | 8.9 | -8.9 | 34.1 | 4.5 | -6.3
CCn1c(CNC(=O)COc2ccc(C(C)C)cc2)nnc1SCC(=O)Nc1cc(F)ccc1C | -12.8 | 12.8 | 0.7 | -22.9 | -18.5
Cc1cc(C)c(N(C(=O)Cn2nnc3ccccc32)C(C(=O)NC(C)(C)C)c2ccsc2)c(C)c1 (stereo not drawn) | -5.6 | 5.6 | -5.3 | 0.4 | -10.0
CCOC(=O)C(C(=O)NCc1ccc(F)cc1)c1ncc(C(F)(F)F)cc1Cl (stereo not drawn) | -19.5 | 19.5 | 3.0 | 85.8* | 11.9
COc1ccc2occ(C(C)=O)c2c1 | 25.5 | -25.5 | 2.3 | -24.3 | -16.1
O=C(Nc1c(-c2ccccc2)nc2ccccn12)c1ccco1 | -12.4 | 12.4 | 1.1 | 93.5* | -4.7
O=C(NCCc1nc2ccccc2[nH]1)c1ccc(F)cc1 | 13.4 | -13.4 | -7.9 | 91.6* | -4.8
Cc1ccc(OCCCC(=O)Nc2nncs2)cc1 | 2.9 | -2.9 | -21.7 | -1.1 | -40.7
O=C(CN1CCN(c2nc(-c3ccc(F)cc3)cs2)CC1)Nc1ccc2c(c1)OCO2 | 7.9 | -7.9 | 88.0* | -1.8 | 13.0
N/C(Cc1cccs1)=N\OC(=O)COc1ccc(Br)cc1 | 59.5* | -59.5 | 12.7 | 2.7 | -15.5
SMILES | NFkB transloc pot | IL1B NFkB inh | VCAM1 TNFa inh | HUVEC tox IL1B | TNFa cytotox
COC(=O)c1ccc(-n2nnnc2SCC(=O)Nc2ccccc2OC)cc1 | -2.3 | 2.3 | 8.7 | 15.8 | 27.9
COc1ccc(N2C(C)=CS/C2=C(/C#N)c2nnc(N3CCOCC3)n2-c2ccccc2)cc1 | 46.3* | -46.3 | -14.1 | -9.0 | -28.7
COC(=O)c1[nH]c2cc(OC)ccc2c1NC(=O)CN1CCOCC1 | 13.4 | -13.4 | 13.1 | -3.0 | -9.2
CCOC(=O)c1c(NC(C)=O)sc2c1CCC(C=O)=C2Sc1ccccc1 | 13.3 | -13.3 | -2.5 | -12.4 | -14.1
COc1ccc(C(=O)C(CN2CCCC2)c2ccccc2)cc1 (stereo not drawn) | -17.7 | 17.7 | 83.8* | 0.8 | -4.5
O=C(Nc1nc2c(s1)CCCC2)Oc1ccccc1 | 16.3 | -16.3 | 15.3 | -23.7 | 8.8
Cc1oc2c(cc(NS(=O)(=O)c3cccs3)c3ccccc32)c1C(=O)OC(C)C | 25.9 | -25.9 | 2.3 | 3.3 | -4.4
O=C(N1CCOCC1)N(CCN1CCOCC1)Cc1cccc2ccccc12 | 17.4 | -17.4 | 0.2 | 8.0 | 2.6
CC(=O)CC(c1ccccc1)S(=O)(=O)c1ccc(C)cc1 (stereo not drawn) | 3.7 | -3.7 | 1.1 | -16.7 | -0.3
CCCCC(CC)C(=O)NCc1ccccc1OC (stereo not drawn) | 101.3* | -101.3 | 8.1 | -9.4 | -7.6
O=C(NCCc1csc(-c2cccnc2)n1)c1cccc2ccccc12 | -35.0 | 35.0* | 10.2 | 78.9* | -38.5
CCSc1nc(C(F)(F)F)cc(=O)n1-c1ccccc1 | 2.9 | -2.9 | 7.1 | 9.0 | 9.9
CCNC(=O)CN(CCc1ccccc1)S(=O)(=O)c1ccc(OC)cc1 | -6.4 | 6.4 | 7.0 | 5.7 | -13.6
CCOc1ccccc1NC1=NCC(=O)N1Cc1ccc(F)cc1 | -4.1 | 4.1 | 2.8 | -24.9 | -26.0
COc1ccc(/C=N/NC(=O)CCc2c(C)n[nH]c2C)cc1O | 55.1* | -55.1 | -7.2 | -9.4 | 2.7
CCOC(=O)c1ccc(Nc2nc(-c3cccnc3)nc3ccccc23)cc1 | 18.2 | -18.2 | -14.0 | 86.0* | -32.0
CC(=O)c1cc(F)c(N2CCN(C(=O)COc3ccc(F)cc3)CC2)cc1C | 15.6 | -15.6 | 7.2 | 83.3* | -6.3
Cc1n[nH]c(C)c1S(=O)(=O)N(CC(=O)N1CCc2ccccc21)c1ccc(C(C)C)cc1 | 6.4 | -6.4 | 16.3 | 7.2 | -30.7
CCN(CC)CCN1C(=O)C(O)=C(C(=O)c2ccco2)C1c1ccccn1 (stereo not drawn) | 30.7 | -30.7 | -3.6 | 11.0 | -12.5
CCOc1cc(C2C(C(=O)c3ccc(C)o3)=C(O)C(=O)N2CCc2ccccc2)ccc1O (stereo not drawn) | -47.2 | 47.2* | -1.6 | -26.6 | -3.0
FC(F)(F)c1ccccc1C1C2=C(Nc3ncnn31)c1ccccc1CCC2 (stereo not drawn) | 32.5 | -32.5 | 8.5 | -0.6 | 0.8
COCCN(CC(=O)NCc1ccc(OC)cc1)C(=O)CCC(=O)Nc1nccs1 | -2.5 | 2.5 | -4.5 | 1.2 | -13.1
Cc1cccc(C(=O)Oc2ccccc2C2C[C@]3(C)CC(=O)NC3N2C(=O)c2cccc(C)c2)c1 (stereo partly drawn) | 9.3 | -9.3 | ? | 13.3 | 100.0*
COc1cc(/C=N/NC(=O)CCc2ccccc2)ccc1O | -3.9 | 3.9 | 15.5 | 37.2 | -5.2
Cc1c(C(=O)OC(C)C)[nH]c2c1C(=O)CC(C)(C)C2 | -95.9 | 95.9* | 3.5 | 87.3* | -6.0
O=C(Nc1ccc2nc(-c3cccs3)[nH]c2c1)c1cccs1 | -5.6 | 5.6 | 6.0 | 90.4* | -25.1
C/C(=N\Nc1nc2c(s1)CCCC2)c1ccccc1 | 26.1 | -26.1 | 61.6* | -14.4 | 13.4
